Bioassay records: PubChem, NMMLSC
An excerpt weighted towards active compounds, which were near 2.9% of everything screened.
GRK2 inh: human GRK2 inhibition via aptamer displacement. P25098. bead flow cytometry, FAM-aptamer displacement from GRK2. inhibition of aptamer binding, % at 10 µM. actives 0.59% (n = 330,000). AID 488847;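 active = inhibition of aptamer binding above 40%, roughly 3 SD of noise, on plates passing a quality check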;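 also: median bead fluorescence of bound FAM aptamer so fluorescent compounds give negative values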
MEKK2 mut-MEK5: signal of MEK5 binding to mutant human MEKK2 PB1 domain; bead flow cytometry, Alexa488-MEK5 binding to MEKK2 mutant; percent response, % at 10 µM; actives 0.35% (n = 290,000); in the data active = percent response above about 24%, passing the limit was not always enough
Beta2AR agonist: agonists of human beta-2 adrenergic receptor inducing internalization | AID 504454 | Am2.2-beta2AR cells, FAP receptor internalization, flow cytometry | actives 0.43% (n = 340,000) | response, % (test concentration not listed) | P07550;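 active = response above a set limit, near 3 SD of response in nonfluorescent compounds, cut at about 42% in these data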
Target sequence (P07550 whole entry, looked up): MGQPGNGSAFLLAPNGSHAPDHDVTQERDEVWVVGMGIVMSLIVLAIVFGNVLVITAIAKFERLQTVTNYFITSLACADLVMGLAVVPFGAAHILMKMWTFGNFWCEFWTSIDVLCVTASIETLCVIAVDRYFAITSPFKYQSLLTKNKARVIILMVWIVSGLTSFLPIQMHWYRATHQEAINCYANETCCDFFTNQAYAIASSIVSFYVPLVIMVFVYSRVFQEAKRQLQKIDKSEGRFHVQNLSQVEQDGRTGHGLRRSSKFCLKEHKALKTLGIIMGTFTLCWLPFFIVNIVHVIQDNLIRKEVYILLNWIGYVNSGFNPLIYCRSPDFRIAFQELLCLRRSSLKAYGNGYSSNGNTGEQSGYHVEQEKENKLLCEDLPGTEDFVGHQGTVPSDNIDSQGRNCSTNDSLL
MEKK3 PB1 HTS: modulators (inhibitors or enhancers) of MEK5 binding to human MEKK3 PB1 domain; bead-based flow cytometry, Alexa488-MEK5 binding to MEKK3; actives lie on both sides; 0 = blocked by unlabeled MEK5, 100 = vehicle; binding response (% of control), % at 10 µM; actives 1.4% (n = 290,000); AID 1529;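 active = binding response more than 3 SD above or below the average of its plate-row segment, actives on both sides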;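 also: Alexa488 bead fluorescence after subtracting the streptavidin-only scavenger bead signal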
MEKK2wt PB1 HTS: raises or lowers MEK5 binding to wildtype human MEKK2 PB1 domain; Q9Y2U5; bead flow cytometry, Alexa488-MEK5 binding to MEKK2 WT; actives lie on both sides; binding response (% of control), % at 10 µM; actives 1.1% (n = 290,000); in the data active = binding response below about 67% or above about 130%
* = called active by the depositor; . = no result given; [ ] = remark or other dose.

SMILES	GRK2 inh	MEKK2 mut-MEK5	Beta2AR agonist	MEKK3 PB1 HTS	MEKK2wt PB1 HTS
O=C(/C=C/c1cc(Br)ccc1O)c1ccco1	1.0	5.0	85.7*	101.0	98.0
Cc1cc(-n2nc(C)cc2C)nc(NS(=O)(=O)c2ccccc2Cl)n1	0.0	34.0	2.7	101.0	21.0*
C/C(=N/NC(=O)c1cccc(N2CCCC2=O)c1)c1ccncc1	2.0	3.0	-0.8	102.0	-5.0*
COc1ccccc1NC(=O)c1cc2c(CO)cnc(C)c2oc1=Nc1ccc(OC)c(OC)c1	0.0	5.0	48.8*	104.0	111.0
Cc1nn(C(C)C(=O)NCCCN2CCCCCC2)c(=O)c2c1sc1ccccc12 (configuration not stated)	0.0	27.0*	0.9	107.0	162.0*
COCCN(C(=O)COC(=O)c1cc2c(s1)CCC2)c1c(N)n(Cc2ccccc2)c(=O)[nH]c1=O	98.0*	.	-8.2	.	.
Cc1cc(Cl)ccc1OC(C)C(=O)NNC(=O)C1CCCCC1C(=O)O (configuration not stated)	0.0	-3.0	-7.0	101.0	100.0
O=C(OCc1ccccc1F)c1cnc(Cl)c(Cl)c1	0.0	-26.0	0.1	0.0*[inhibitor]	-10.0*[inhibitor]
COc1ccc(OC)c(C2Nc3c(Cl)ccc(C(=O)O)c3C3C=CCC32)c1 (configuration not stated)	2.0	6.0	-2.8	102.0	101.0
CCOc1ccc(CN2CCN(CC(O)Cn3c4ccccc4c4ccccc43)CC2)cc1 (configuration not stated)	2.0	9.0	2.0	104.0	138.0*
CCc1ccc2oc(C(=O)NCC(c3ccc(OC)cc3)N3CCCCC3)c(C)c2c1 (configuration not stated)	0.0	26.0*	-3.4	104.0	131.0
COc1ccc(N2CCn3c2nc2c3c(=O)n(CCc3ccccc3)c(=O)n2C)c(OC)c1	.	1.0	.	109.0	99.0
Cc1ccc(-c2nc(NCc3ccco3)c3ccccc3n2)cc1	0.0	0.0	-4.5	91.0	109.0
O=C(CCNC(=O)c1ccccc1Cl)NCCCSc1ccccc1	0.0	.	-1.3	.	.
O=C1C(F)=CC(COC(c2ccccc2)(c2ccccc2)c2ccccc2)OC1n1cc(F)c(=O)[nH]c1=O (configuration not stated)	.	.	87.2*	.	.
CC(NC(=O)COC(=O)CNC(=O)c1ccc(-c2ccccc2)cc1)c1ccccc1 (configuration not stated)	2.0	.	-9.5	.	.
CCOC(=O)N1CCC(N2C(=O)c3ccccc3C2Nc2ccc(C)cc2)CC1 (configuration not stated)	2.0	6.0	-3.5	108.0	112.0
Cc1cccc2sc(N(CCCN(C)C)C(=O)c3ccc(S(=O)(=O)N4CCc5ccccc5C4)cc3)nc12	0.0	51.0*	46.0*	108.0	216.0*
C=CCn1cc(/C=N/Nc2nc3ccccc3[nH]2)c2ccccc21	0.0	43.0	-0.4	114.0	232.0*
CCOC(=O)c1sc2ccccc2c1OC(=O)c1ccccc1	0.0	2.0	4.9	106.0	102.0
O=C(c1ccccc1)c1ccc2cc(O)ccc2c1	67.0*	2.0	-2.8	102.0	97.0
COc1ccc(-c2cc(C(F)F)n3ncc(C(=O)n4ccnc4C)c3n2)cc1	0.0	3.0	48.0*	100.0	113.0
Cc1cc(O)c2c(c1O)C(=O)[C@]13C(=C2O)C(=O)[C@@H]2[C@@H](O)[C@H]1[C@@H]1[C@H](O)[C@H]3C(=O)C3=C(O)c4c(O)cc(C)c(O)c4C(=O)[C@]312	72.0*	.	-37.6	.	.
Cc1cccc2nc(-c3cccnc3)c(NCCC(C)C)n12	0.0	2.0	5.8	95.0	-11.0*
COC(=O)CCCCCN1C(=O)NC(C2CC2)C(C(=O)OCc2ccccc2)=C1C (configuration not stated)	0.0	-1.0	2.5	103.0	98.0
SMILES	GRK2 inh	MEKK2 mut-MEK5	Beta2AR agonist	MEKK3 PB1 HTS	MEKK2wt PB1 HTS
CC(C)Oc1ccc(CNC(=O)CC(c2ccccc2)c2cc(Cl)ccc2O)cc1 (configuration not stated)	1.0	-2.0	3.7	92.0	91.0
Cc1ccc(/C=C/C(=O)Nc2nnc(SCc3ccc(C#N)cc3)s2)o1	100.0*	-4.0	-0.1	88.0	89.0
COCCOC(=O)c1c(NC(=O)COC(=O)Cc2cccc(OC)c2)sc(C(N)=O)c1C	83.0*	1.0	4.9	102.0	105.0
O=C(NS(=O)(=O)Oc1ccc(F)c(Cl)c1)OC[C@@H]1CCCN2CCCCC12 (some centres not stated)	0.0	0.0	-2.3	103.0	99.0
COCCNC(=O)CN1C(=O)NC(c2ccccc2)(c2ccccc2)C1=O	0.0	-9.0	2.3	98.0	95.0
CCN1CCN(CCNC(=O)c2ccc3nc(-c4cccc(C)c4)c(-c4cccc(C)c4)nc3c2)CC1	0.0	25.0*	11.1	104.0	151.0*
COc1ccc(N/C=C(\C=C\C#N)S(=O)(=O)c2ccccc2)cc1	0.0	9.0	0.5	101.0	105.0
CC1(c2ccc3c(c2)OCCO3)NC(=O)N(CC(=O)Nc2ccccc2SCC#N)C1=O (configuration not stated)	2.0	.	-36.6	.	.
